The values that follow come from PubChem BioAssay (Tox21).

Several values for one entry are separate records, joined by “and”; a condition that tells them apart may be missing. Equal entries are not always repeated. Inconclusive results are not listed. Activity calls are given as the source filed them. Unless noted, the call rests on the fitted dose curve; in most records, active means well fitted curve in the direction sought with a large enough effect in the repeat runs; inconclusive means weak or mixed curves; inactive means no such curve, though single readings can be large; an effect the other way counts as inactive or inconclusive.

A short description of test [1]: qHTS assay to identify small molecule agonists of the vitamin D receptor (VDR) signaling pathway - cell viability counter screen (AID 743224). Further: nearly all actives have a fitted effect of over 50% in size. Further: potency means the concentration at half of the fitted maximal effect. The gist of the method: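 Cells: VDR-bla, 2,000/well, settled 4 h. Treatment: compounds in DMSO, 16 h, 37C/5% CO2. Readout: CellTiter-Glo luminescence after 30 min RT.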
Test [2] in a line: qHTS assay to identify small molecule agonists of the NFkB signaling pathway (AID 1159509; active means well fitted curve in the direction sought with a large enough effect in the signal ratio in the repeat runs, not every such curve was filed as active; the % refers to the signal ratio; further: series mostly up to about 61 µM). The gist of the method:
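Readout: FRET fluorescence, 405 nm excitation, 460/530 nm emission; beta-lactamase expression disrupts FRET. Cells: ME-180 stably carrying NF-kB-driven bla reporter. Compound exposure 5 hr, 37 C, 5% CO2.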

Test [3] can be described thus: qHTS assay to identify small molecule agonists of the NFkB signaling pathway - cell viability counter screen (AID 1159515; calls by dose curve; further: nearly all actives have a fitted effect of over 55% in size; further: potency means the concentration at half of the fitted maximal effect). The gist of the method: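 Cells are seeded (2,000 NFkB-bla ME-180 per well), rested overnight, and dosed with DMSO-dissolved compounds for 5 hr at 37 C. Viability is then read by CellTiter-Glo luminescence after 30 min at room temperature.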
Test [4] is described as follows: qHTS assay to identify small molecule agonists of the endoplasmic reticulum stress response signaling pathway (AID 1159516; active means well fitted activation curve with a large enough effect in the signal ratio in the repeat runs, not every such curve was filed as active; the % refers to the signal ratio). The gist of the method: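 Cells are seeded at 1,500 per well and incubated overnight. Compounds in DMSO are added for 5 hr at 37 C, then beta-lactamase FRET substrate for 2 hr at room temperature, and fluorescence at 460 and 530 nm is measured.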

Test [5] in a line: qHTS assay to identify small molecule agonists of the endoplasmic reticulum stress response signaling pathway - cell viability counter screen (AID 1159517; calls by dose curve; further: nearly all actives have a fitted effect of over 50% in size; further: potency means the concentration at half of the fitted maximal effect). The procedure, abridged: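 Cytotoxicity of test compounds toward ESRE-bla HeLa cells was assessed after 5 hr exposure. The luminescent CellTiter-Glo signal was measured 30 min after reagent addition.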
Test [6] is described as follows: qHTS assay to identify small molecule antagonists of the retinoid-related orphan receptor gamma (ROR-gamma) signaling pathway - cell viability counter screen (AID 1159520). Further: nearly all actives have a fitted effect of over 50% in size. Further: potency means the concentration at half of the fitted maximal effect. The procedure, abridged: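 Tet-on ROR gamma CHO cells (1,000/well) were plated 4 hr, given compounds in DMSO for 2 hr at 37 C, then induced with 1 uM final doxycycline for 16 hr. Viability was read as ATP by CellTiter-Glo luminescence after 30 min.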

Test [7] deals with Nuclear receptor ROR-gamma (Homo sapiens) (UniProt P51449). The test can be described thus: qHTS assay to identify small molecule antagonists of the retinoid-related orphan receptor gamma (ROR-gamma) signaling pathway (AID 1159521; further: nearly all actives have a fitted effect of over 50% in size; further: potency means the concentration at half of the fitted maximal effect). The procedure, abridged:
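Test compounds were applied to Tet-on RORγ CHO cells 2 h ahead of doxycycline hyclate (1 uM final). Luciferase reporter activity was quantified by luminescence after 16 h at 37 C and 5% CO2.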

The nature of test [8]: qHTS assay to identify small molecule agonists of the AP-1 signaling pathway - cell viability counter screen (AID 1159525; calls by dose curve; further: nearly all actives have a fitted effect of over 55% in size; further: potency means the concentration at half of the fitted maximal effect). The procedure, abridged:
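Each titration point was normalised to DMSO and tetra n-octyl ammonium bromide controls. The read was Cell Titer Glo luminescence after 30 min at RT, following 5 h compound exposure of ME-180 AP-1-bla cells at 37 °C.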

The target in test [9] is Retinoic acid receptor RXR-alpha (Homo sapiens) (UniProt P19793). The experiment in a line: qHTS assay to identify small molecule agonists of the RXR signaling pathway (AID 1159527; calls by dose curve; further: nearly all actives have a fitted effect of over 35% in size; further: potency means the concentration at half of the fitted maximal effect). The gist of the method:
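Using 9-cis retinoic acid as the reference agonist, chemicals were tested in HEK 293T cells […] for 16 hr; substrate loading lasted 2 hr at room temperature.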

The nature of test [10]: qHTS assay to identify small molecule agonists of the RXR signaling pathway - cell viability counter screen (AID 1159529). Further: nearly all actives have a fitted effect of over 50% in size. Further: potency means the concentration at half of the fitted maximal effect. The procedure, abridged: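 Compounds dissolved in DMSO were pinned onto HEK 293T cells carrying a beta-lactamase reporter under RXR-alpha control and incubated 16 hr. Cytotoxicity was then quantified by CellTiter-Glo luminescence.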
Test [11] can be described thus: qHTS assay to identify small molecule agonists of the estrogen related receptor (ERR) signaling pathway (AID 1224820). The procedure, abridged:
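Luminescence readout (One-Glo, 30 min RT) from NTP-supplied ERR cell line exposed to compounds for 18 h at 37 C. Cells seeded 2,000 per well and pre-incubated 6 h before pin-tool compound transfer.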

Test [12] has as its system estrogen-related receptor alpha (ERRalpha) with PGC-1alpha coactivator, human. The experiment in a line: qHTS assay to identify small molecule antagonists of the estrogen related receptor signaling pathway with the pleiotropic PPARgamma coactivator (PGC) (AID 1224821; calls by dose curve). The gist of the method: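 PGC/ERR reporter cells; 6 h pre-incubation 37 C/5% CO2; pin-tool compound in DMSO, 18 h 37 C; One-Glo added, 30 min RT; luminescence read. qHTS antagonist mode.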

Test [13] can be described thus: qHTS assay to identify small molecule agonists of the AP-1 signaling pathway (AID 1159526; calls by dose curve).
Test [14] is described as follows: qHTS assay to identify small molecule antagonists of the retinoid acid receptor (RAR) signaling pathway - cell viability counter screen (AID 1159551). Further: nearly all actives have a fitted effect of over 35% in size. The procedure, abridged:
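Cells (C3RL4) are plated, incubated overnight, dosed with compound in DMSO, then given retinol at 1 uM final. After 6 h at 37 C, CellTiter-Glo is added and luminescence read following 30 min at room temperature.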

Test [15] in a line: qHTS assay to identify small molecule antagonists of the retinoic acid receptor (RAR) signaling pathway (AID 1159552; further: nearly all actives have a fitted effect of over 50% in size). The gist of the method: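 Test chemicals and DMSO controls were pin-transferred onto C3RL4 cells a day after seeding; retinol (1 uM final) followed at once. Luminescent reporter output was quantified after 6 hr of co-incubation and 30 min with detection reagent.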

A short description of test [16]: qHTS assay to identify small molecule antagonists of the vitamin D receptor (VDR) signaling pathway - cell viability counter screen (AID 743225). Further: nearly all actives have a fitted effect of over 50% in size. The procedure, abridged:
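Compounds were pinned onto VDR-bla HEK 293T cells together with 1-alpha,25-dihydroxyvitamin D3 at 3 nM final. After 16 h at 37C and 5% CO2 plus the reporter readout, cell viability was measured by CellTiter-Glo luminescence (30 min, room temperature).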

Test [17] can be described thus: qHTS assay to identify small molecule agonists of the retinoic acid receptor (RAR) signaling pathway (AID 1159553). The procedure, abridged:
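Seed C3RL4 reporter cells at 1,000 per well and incubate overnight at 37 C. Add compounds in DMSO, incubate 6 hr. Add luciferase reagent, wait 30 min at room temperature, read luminescence.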

Test [18] is described as follows: qHTS assay to identify small molecule antagonists of the estrogen related receptor (ERR) signaling pathway - cell viability counter screen (AID 1224818). Further: series mostly up to about 46 µM. The procedure, abridged: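 ERR cells, 2,000/well; 6 h settle at 37 C/5% CO2; compound pin transfer (DMSO); 17.5 h at 37 C; CellTiter-Fluor, 30 min, fluorescence read.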
A short description of test [19]: qHTS assay to identify small molecule antagonists of the estrogen related receptor signaling pathway with the pleiotropic PPARgamma coactivator (PGC) cell viability counter screen (AID 1224822; further: series mostly up to about 46 µM). The procedure, abridged:
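Multiplexed viability counter screen run in PGC/ERR cells treated with compounds for 17.5 h at 37 C; live-cell protease signal measured by CellTiter-Fluor fluorescence.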

Retinoic acid receptor RXR-alpha (Homo sapiens), sequence (P19793 whole entry, looked up): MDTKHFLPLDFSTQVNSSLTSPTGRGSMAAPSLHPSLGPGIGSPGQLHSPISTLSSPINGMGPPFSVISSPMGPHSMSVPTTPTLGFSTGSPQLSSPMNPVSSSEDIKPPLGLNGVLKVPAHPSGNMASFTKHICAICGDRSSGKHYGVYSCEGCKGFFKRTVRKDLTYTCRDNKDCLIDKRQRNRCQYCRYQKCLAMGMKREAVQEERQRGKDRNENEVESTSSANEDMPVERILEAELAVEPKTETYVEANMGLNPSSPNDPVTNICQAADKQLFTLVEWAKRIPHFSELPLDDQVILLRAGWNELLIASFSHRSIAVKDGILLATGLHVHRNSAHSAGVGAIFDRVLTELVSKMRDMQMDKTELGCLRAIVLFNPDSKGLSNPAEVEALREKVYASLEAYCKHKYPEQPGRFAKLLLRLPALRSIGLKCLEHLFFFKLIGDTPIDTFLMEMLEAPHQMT

Consider `CCCCc1oc2ccccc2c1C(=O)c1cc(I)c(OCCN(CC)CC)c(I)c1`, for which the Potency in [1] is 15.6 µM (active) and 26.6 µM (active); in test [3], 31.1 µM (active) and 26.8 µM (active); in test [5], 39.2 µM (active); in test [6], 43.6 µM (active); in [7] it was 19.5 µM (active) and 26.6 µM (active); in test [8] it was 31.1 µM (active). In test [10], the Potency was 12.4 µM (active) and 16.9 µM (active). The molecule was classed as inactive in test [2] and in test [11]. In addition, the Potency entry in [4], in [9] and in test [12] was “inactive” in each case.
As for `CC(=O)C1(C)CC2=C(CCCC2(C)C)CC1C` (centres undefined), the Potency entry in [1], in test [3], in test [4], in test [5], in test [7] and in [8] was “inactive” in each case. For the same molecule, the Potency entry in [9], in test [10], in test [14] and in [15] was “inactive” in each case. The call in [2] and in test [13] was inactive.
In the case of `CCCC(=O)O`, the Potency result in [1], in test [3], in test [4], in [5], in test [7] and in test [8] was “inactive” each time. The Potency result in test [9], in [10], in test [14] and in test [15] was “inactive” in each case. Further, the molecule was classed as inactive in test [2] and in test [13].
As to `O=c1oc(=O)c2cc3c(=O)oc(=O)c3cc12`, the Potency result in test [1], in test [16], in test [3], in [4], in test [5] and in test [6] was “inactive” each time. Further, the Potency entry in test [7], in [8], in test [10], in test [14], in test [15] and in test [17] was “inactive” throughout. In addition, the call in test [2] and in test [13] was inactive.
`Cc1cccc([N+](=O)[O-])c1C`: the Potency entry in test [1], in test [3], in test [4], in [5], in test [6] and in test [8] was “inactive” in each case. For the same molecule, the Potency entry in [9], in [10], in test [14], in test [15] and in test [17] was “inactive” each time. The call in [2] and in test [13] was inactive.
Regarding `CCCc1c(OCCCCc2nn[nH]n2)ccc(C(C)=O)c1O`, the Potency result in test [1], in test [16], in [3], in [4], in test [5] and in test [6] was “inactive” each time. In addition, the Potency entry in test [7], in test [8], in [10] and in test [14] was “inactive” in each case. Also, the result in [2] and in [13] was inactive. Also, the Potency in test [9] is 54.9 µM (active) and 23.9 µM (active).
On to `O=C(/C=C/C=C/c1ccc2c(c1)OCO2)N1CCCCC1`, for which the Potency result in [1], in test [3], in test [4], in test [5], in test [6] and in test [7] was “inactive” in each case. For the same molecule, the Potency entry in test [8], in test [9], in [14] and in test [15] was “inactive” each time. The result in test [2] and in [13] was inactive.
Consider `c1cc(-c2ccncc2)ccn1`, for which the Potency entry in test [1], in test [3], in test [4], in test [5], in test [7] and in test [8] was “inactive” throughout. Further, the Potency entry in test [9], in test [10], in test [14] and in test [15] was “inactive” in each case. For the same molecule, the outcome in test [2] and in test [13] was inactive.
Consider `CN(C)CCN(Cc1cccs1)c1ccccn1`, for which the Potency entry in test [1], in [16], in test [3], in test [4], in [5] and in test [6] was “inactive” each time. For the same molecule, the Potency result in [8], in test [9], in test [14], in [15], in test [18] and in [19] was “inactive” each time. The outcome in test [2] was inactive.
For the molecule `Cc1c(C(N)=O)cc([N+](=O)[O-])cc1[N+](=O)[O-]`, the Potency result in test [1], in test [3], in [4], in [5], in test [7] and in test [8] was “inactive” each time. For the same molecule, the Potency entry in [9], in test [10] and in [14] was “inactive” throughout. The molecule was called inactive in test [2] and in test [13].
